Compound activity: PubChem, National Center for Advancing Translational Sciences (NCATS)
Only some compounds are listed: those with a hit (about 10% of all), similar ones and a draw of the others.
HP1b chromo inh = blocks HP1-beta chromodomain binding to methylated histone tails. AlphaScreen HP1-beta / biotin-H3K9me3 peptide binding. 390,000 compounds, 0.56% hits. P83916. AID 540317. Potency, µM (top dose mostly 114 µM), most hits filed as inhibitors; further: nearly all actives have a fitted effect of over 70% in size
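HP1-beta protein (50 nM final) preincubated 30 min at room temperature with biotinylated H3(1-18)K9me3 peptide (50 nM) in PBS pH 7.4, 0.01% Tween-20, then compound added for 30 min. AlphaScreen streptavidin donor/nickel chelate acceptor beads (10 ug/mL final), 30 min dark, luminescence read.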
G9a block = inhibitors of human histone lysine methyltransferase G9a. Q96KQ7. G9a H3K9 monomethylation, AlphaScreen, 2 h. 350,000 compounds, 8.8% hits. Potency, µM (series often up to 102 µM), usual class: inhibitors; further: nearly all actives have a fitted effect of over 75% in size
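Methyltransferase reactions run at room temperature for 2 h (20 nM enzyme, 500 nM biotin-H3K9 peptide, 20 uM SAM) after a 15 min compound preincubation; product detected by AlphaScreen beads and anti-H3K9me1 antibody.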
BAZ2B inh = blocks human BAZ2B; AlphaScreen BAZ2B-H3K14Ac peptide displacement; 360,000 compounds, 4.4% hits; Potency, µM (highest dose often 114 µM), actives largely listed as inhibitors; Q9UIF8; AID 504333; further: nearly all actives have a fitted effect of over 60% in size
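AlphaScreen displacement: compounds (up to 110uM) incubated 30 min at room temperature with a preformed 50 nM BAZ2B/50 nM biotinylated H3K14Ac peptide complex in PBS pH 7.4 with Tween-20. Donor and acceptor beads at 10 ug/mL final added, 20 min light-protected before reading.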
L3MBTL1 inh = L3MBTL1 (human) inhibition. AlphaScreen L3MBTL1–H3K9me1 peptide binding. Potency, µM (top dose mostly 57.1 µM), hits mostly inhibitors. 230,000 compounds, 0.66% hits. AID 485360; further: nearly all actives have a fitted effect of over 60% in size
Target sequence (Q9Y468 whole entry, looked up): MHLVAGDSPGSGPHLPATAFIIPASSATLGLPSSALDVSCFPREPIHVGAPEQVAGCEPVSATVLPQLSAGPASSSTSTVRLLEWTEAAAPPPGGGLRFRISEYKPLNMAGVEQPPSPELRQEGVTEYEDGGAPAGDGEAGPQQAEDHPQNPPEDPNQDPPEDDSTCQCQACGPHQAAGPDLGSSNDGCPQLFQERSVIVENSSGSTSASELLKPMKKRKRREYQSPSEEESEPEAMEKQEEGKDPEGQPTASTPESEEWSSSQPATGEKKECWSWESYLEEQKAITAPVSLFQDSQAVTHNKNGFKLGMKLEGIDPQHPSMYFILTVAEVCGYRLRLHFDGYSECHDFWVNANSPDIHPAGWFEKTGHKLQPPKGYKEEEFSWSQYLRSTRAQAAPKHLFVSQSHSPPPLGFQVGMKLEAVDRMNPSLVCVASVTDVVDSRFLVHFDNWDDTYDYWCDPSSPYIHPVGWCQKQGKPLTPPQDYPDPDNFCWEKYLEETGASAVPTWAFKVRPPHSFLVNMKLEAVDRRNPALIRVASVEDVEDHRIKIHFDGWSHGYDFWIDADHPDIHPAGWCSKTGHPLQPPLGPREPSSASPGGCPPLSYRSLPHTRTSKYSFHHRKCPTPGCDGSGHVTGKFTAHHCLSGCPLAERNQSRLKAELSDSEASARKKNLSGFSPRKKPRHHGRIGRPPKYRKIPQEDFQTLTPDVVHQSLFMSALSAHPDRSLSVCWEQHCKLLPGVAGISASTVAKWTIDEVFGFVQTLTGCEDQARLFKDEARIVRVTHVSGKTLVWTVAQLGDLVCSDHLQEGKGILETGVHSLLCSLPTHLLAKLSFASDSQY
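Displacement of a biotinylated histone H3(1-15) peptide monomethylated at Lys9 (75 nM) from L3MBTL1 (50 nM) was measured by AlphaScreen after a 30 min room-temperature compound incubation; cefsulodin titration served as intraplate control.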
GLS inh = inhibitors of human glutaminase (GLS) | 410,000 compounds, 0.21% hits | Potency, µM (titrated, usually from 45.5 µM), hits mostly inhibitors | O94925 | AID 624170 | GLS enzymatic activity, qHTS titration
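hKGA; 45 mM KH2PO4 pH 8.2 + 0.02% Tween-20; cpd via pin tool; 1 mM Gln soln; GluOx/HRP/Amplex Red; RT 30 min; fluor. t0 & final.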
JMJD2A Tudor = JMJD2A Tudor domain (human) inhibition; O75164; AlphaScreen JMJD2A-Tudor / H3K4me3 peptide binding; Potency, µM (titrated, usually from 114 µM), actives largely listed as inhibitors; 390,000 compounds, 4.4% hits; AID 504339; further: nearly all actives have a fitted effect of over 50% in size
Numbers stand for hits; – = inactive; ? = inconclusive; · = not tested or not shown; [ ] = remark or other dose. The call rests on the fitted dose curve; in most records, active means well fitted curve in the direction sought with a large enough effect; inconclusive means small, poorly fitted or top-dose-only effect, or another doubt; inactive means no such curve, though single readings can be large; an effect the other way counts as inactive or inconclusive.

SMILES	HP1b chromo inh	G9a block	BAZ2B inh	L3MBTL1 inh	GLS inh	JMJD2A Tudor
Oc1ccc(Br)cc1/C=N/n1c(COc2ccccc2)n[nH]c1=S	?	28µM	–	·	–	?
Cc1nnc(SCc2cc(=O)[nH]c(=S)[nH]2)s1	–	28µM	?	–	–	?
COc1ccccc1C1C(C(=O)c2sc(C)nc2C)=C(O)C(=O)N1CCN1CCOCC1 (stereo unspecified)	–	40µM	–	–	–	–
Cc1ccc(S(=O)(=O)CCN2CCN(c3ccccc3)CC2)cc1	–	–	–	·	–	–
COc1ccc(NC(=S)Nc2cccc(Cl)c2)cc1OC	–	50µM	–	–	–	–
CCOC(=O)c1c(NC(=O)c2ccc(OC)c(OC)c2)sc2c1CCCCC2	–	8.9µM	–	·	–	–
COc1cccc(N2CC(NC(=O)COc3ccc4ccccc4c3)CC2=O)c1 (stereo unspecified)	–	–	–	·	–	–
O=C(CSc1ccccc1)NC1CC1	·	·	·	·	–	·
O=C(Cc1ccc(Cl)cc1)Nc1ncc([N+](=O)[O-])s1	–	35µM	–	–	–	–
Cc1ccc(C)c(SCC(=O)Nc2cc(C)nn2-c2ccc(F)cc2)c1	·	11.2µM	–	–	·	·
C=C(C)Cn1c(SCC(=O)c2ccc(Br)cc2)nc2sc3c(c2c1=O)CCCC3	–	–	–	·	–	–
CCn1cc(C(=O)NCc2ccc(Cl)cc2)c(=O)c2cc(S(=O)(=O)N(C)C3CCCCC3)ccc21	–	–	·	·	–	–
COc1cc(OC)c2ccc(=O)oc2c1C(CC(=O)N1CCCC1)c1ccc2c(c1)OCO2 (stereo unspecified)	–	?	–	·	?	?
COc1c(-c2ccc(O)c(O)c2)oc2cc(O)cc(O)c2c1=O	–	–[12.7 µM]	35µM	·	?	?
NC(=O)c1sc2nc(N3CCCCC3)c3c(c2c1N)CCCC3	–	35µM	?	–	–	–
N#Cc1ccccc1S(=O)(=O)N1CCN(Cc2cccs2)CC1	·	·	·	·	–	·
COc1ccccc1NC(=O)Cn1c(=O)n(-c2ccc(C)cc2)c(=O)c2c1cnn2C	–	–	–	·	–	–
Cc1oc2cc([N+](=O)[O-])c(O)c([N+](=O)[O-])c2c1C(=O)c1ccc(Cl)cc1	?	·	32µM	–	–	50µM
Cc1nc2c(C(=O)NCc3ccccc3Cl)c[nH]n2c(=O)c1Cc1cccc(Cl)c1	–	–	?	·	–	?
c1ccc(Cc2nnc3sc(-c4cccnc4)nn23)cc1	–	?	–	–	–	–
CC[n+]1c(/C=C2\Sc3ccccc3N2C)ccc2cccc(C)c21	?	25µM	45µM	–	–	–
Cn1c(/C(C#N)=N/O)nc2ccccc21	–	?	71µM	–	–	?
CSc1oc(-c2ccco2)nc1S(=O)(=O)c1ccccc1	–	32µM	–	–	–	–
COc1cc(/C=N/NC(=O)c2ccncc2)ccc1OCC(=O)Nc1ccccc1	–	–	–	·	–	–
O=[N+]([O-])c1cccc(-c2nc(-c3cccs3)c(-c3cccs3)[nH]2)c1	?	?	?	–	–	–[11.4 µM]
SMILES	HP1b chromo inh	G9a block	BAZ2B inh	L3MBTL1 inh	GLS inh	JMJD2A Tudor
Cc1cc(C)c(-n2c(SCc3nc4ccccc4s3)n[nH]c2=O)c(C)c1	–	–	–	·	–	–
COc1ccc(C2=NN(C(N)=S)C(c3ccco3)C2)cc1 (stereo unspecified)	–	22.4µM	?	–	–	–
O=C(COC(=O)c1ccc(Br)o1)Nc1ccc(N2CCOCC2)cc1	–	22µM	–	–	–	–
CCN1CCN(CCOc2ccc(Br)cc2C)CC1	?	7.9µM	22µM	–	–	18µM
CCOC(=O)N1CCC2(CC1)OC(=O)C(C)=C2C(=O)NCc1cccc(F)c1	–	–	–	·	–	–
COc1cccc(N2CCN(C(=O)c3ccc4nc(N5CCCCC5)sc4c3)CC2)c1	–	40µM	–	·	–	?
Cc1oc2ncn(CC(C)C)c(=O)c2c1C(=O)NCCCN1CCC(C)CC1	–	–	–	·	–	–
COc1ccc(S(=O)(=O)NCCSCc2ccco2)cc1	–	–[12.7 µM]	50µM	·	–	–
Cc1ccc(C)c(NC(=O)CCCN2C(=O)C(c3ccccc3)Oc3cccnc32)c1 (stereo unspecified)	–	–	–	·	–	–
COc1ccc(-c2sc3cc4c(cc3c2C#CC2(N)CCCCC2)OCO4)cc1	–	–[0.501 µM]	10µM	–	–	25µM
CNS(=O)(=O)c1cc(-c2nnc(Nc3cc(C)ccc3C)c3ccccc23)ccc1C	–	?	–	·	–	–
Nc1cc(C(=O)N2CCN(c3ccc([N+](=O)[O-])cc3)CC2)ccc1N1CC2CC(C1)c1cccc(=O)n1C2 (stereo unspecified)	–	?	–	·	–	?
CCN(CC)C(=O)c1sc2[nH]c(=S)n(-c3ccccc3)c(=O)c2c1C	–	–[0.501 µM]	?	–	–	?
CC(=O)Nc1ccc(NC(=O)c2ccc(-c3ccc([N+](=O)[O-])cc3)o2)cc1	–	·	–	·	–	–
Cc1cc(=O)n(CC(=O)N2CCN(c3ccc(F)cc3)CC2)c2c1c(C)nn2C	–	–	?	·	–	–
Cc1ccccc1CNC(=O)c1ccc2[nH]c(C)c(C)c2c1	–	?	40µM	·	–	50µM
CN1CCN(c2ccc(S(=O)(=O)N3CCCCC3)cc2NC(=O)/C=C/c2ccc(Cl)c([N+](=O)[O-])c2)CC1	?	35.5µM	?	–	–	44.7µM
CC(SC1=NS(=O)(=O)c2ccccc21)C(=O)O (stereo unspecified)	?	·	·	·	·	28.2µM
CCOC(=O)c1nc(Nc2ccc(N3CCC(C)CC3)cc2)c2ccccc2n1	?	·	40µM	–	–	28µM
CCN1CCN(C(c2cc(OC)c(OC)c(OC)c2)c2nnnn2C(C)C)CC1 (stereo unspecified)	–	?	50.1µM	·	–	–
Cc1ccccc1N/N=C/c1ccc(C#N)cc1	–	10µM	?	–	–	–
O=C(NC[C@@H]1CCCO1)c1cccc2c1C(=O)c1ccc(Cl)cc1S2(=O)=O	–	–[0.501 µM]	–	–	–	–
COc1cccc(NC(=O)COC(=O)c2cc(=O)c3ccccc3o2)c1	–	–[12.7 µM]	–	–	–	–
CCc1nnc(NC(=O)CSc2ccc(-c3cccs3)nn2)s1	–	–	–	·	–	–
Cc1ccccc1NC(=O)Cn1c(=O)n(Cc2ccco2)c(=O)c2cccnc21	–	–	–	·	–	–
O=C1c2cccc3c2[C@@H](CCC3)CN1[C@@H]1CN2CCC1CC2	·	–[12.7 µM]	·	·	–	·
